The full data set covers some 8,800 targets. This sample favours those with a hit. About 0.5% of all pairs of compound and target were hits.
Assays:
Assay in all cases: log2 fold change, soluble protein after heating vs DMSO (PISA); higher = thermal stabilisation; K562 lysate, 10 uM; active = over 0.2 and 3.5 SD of the protein, either way, in both replicates (recomputed)
[1] = compound: C1=CC=C(C=C1)[C@H](COC2=CC3=C(C=C2)NC(=O)N3)NC(=O)C4=CC=CN(C4=O)CC5=CC(=C(C=C5)F)F
How it was run: (§1)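 The values are log-two fold changes in thermal stability compared with solvent controls and come from duplicates. They were obtained by TMTpro 16plex LC-MS/MS, with channel sums equalised, on the supernatant after 21,000xg for 90 min. That supernatant came from crude K562 extract at 1 mg/mL protein treated with 10 μM compound for 30 min, heated for 3 min across 48°C-58°C, pooled and brought to 0.5% NP-40 at 4°C.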

[2] = compound: CC1=C(SC2=C1C(=N[C@H](C3=NN=C(N32)C)CC(=O)N)C4=CC=C(C=C4)Cl)C
How it was run: as §1

[3] = compound: CC1=C2C(=CC=C1)N=C(N(C2=O)C3=CC=CC=C3C)CN4C=NC5=C(N=CN=C54)N
How it was run: as §1

[4] = compound: Cc1sc2c(c1C)C(c1ccc(Cl)cc1)=N[C@@H](CC(=O)OC(C)(C)C)c1nnc(C)n1-2
How it was run: as §1

[5] = compound: c1ccc([C@@H]2C[C@H]2NC2CCNCC2)cc1
How it was run: as §1

Measured: log2 fold change

KNL1 (UniProt Q8NG31)
UniProt Q8NG31, sequence (Q8NG31 whole entry, looked up): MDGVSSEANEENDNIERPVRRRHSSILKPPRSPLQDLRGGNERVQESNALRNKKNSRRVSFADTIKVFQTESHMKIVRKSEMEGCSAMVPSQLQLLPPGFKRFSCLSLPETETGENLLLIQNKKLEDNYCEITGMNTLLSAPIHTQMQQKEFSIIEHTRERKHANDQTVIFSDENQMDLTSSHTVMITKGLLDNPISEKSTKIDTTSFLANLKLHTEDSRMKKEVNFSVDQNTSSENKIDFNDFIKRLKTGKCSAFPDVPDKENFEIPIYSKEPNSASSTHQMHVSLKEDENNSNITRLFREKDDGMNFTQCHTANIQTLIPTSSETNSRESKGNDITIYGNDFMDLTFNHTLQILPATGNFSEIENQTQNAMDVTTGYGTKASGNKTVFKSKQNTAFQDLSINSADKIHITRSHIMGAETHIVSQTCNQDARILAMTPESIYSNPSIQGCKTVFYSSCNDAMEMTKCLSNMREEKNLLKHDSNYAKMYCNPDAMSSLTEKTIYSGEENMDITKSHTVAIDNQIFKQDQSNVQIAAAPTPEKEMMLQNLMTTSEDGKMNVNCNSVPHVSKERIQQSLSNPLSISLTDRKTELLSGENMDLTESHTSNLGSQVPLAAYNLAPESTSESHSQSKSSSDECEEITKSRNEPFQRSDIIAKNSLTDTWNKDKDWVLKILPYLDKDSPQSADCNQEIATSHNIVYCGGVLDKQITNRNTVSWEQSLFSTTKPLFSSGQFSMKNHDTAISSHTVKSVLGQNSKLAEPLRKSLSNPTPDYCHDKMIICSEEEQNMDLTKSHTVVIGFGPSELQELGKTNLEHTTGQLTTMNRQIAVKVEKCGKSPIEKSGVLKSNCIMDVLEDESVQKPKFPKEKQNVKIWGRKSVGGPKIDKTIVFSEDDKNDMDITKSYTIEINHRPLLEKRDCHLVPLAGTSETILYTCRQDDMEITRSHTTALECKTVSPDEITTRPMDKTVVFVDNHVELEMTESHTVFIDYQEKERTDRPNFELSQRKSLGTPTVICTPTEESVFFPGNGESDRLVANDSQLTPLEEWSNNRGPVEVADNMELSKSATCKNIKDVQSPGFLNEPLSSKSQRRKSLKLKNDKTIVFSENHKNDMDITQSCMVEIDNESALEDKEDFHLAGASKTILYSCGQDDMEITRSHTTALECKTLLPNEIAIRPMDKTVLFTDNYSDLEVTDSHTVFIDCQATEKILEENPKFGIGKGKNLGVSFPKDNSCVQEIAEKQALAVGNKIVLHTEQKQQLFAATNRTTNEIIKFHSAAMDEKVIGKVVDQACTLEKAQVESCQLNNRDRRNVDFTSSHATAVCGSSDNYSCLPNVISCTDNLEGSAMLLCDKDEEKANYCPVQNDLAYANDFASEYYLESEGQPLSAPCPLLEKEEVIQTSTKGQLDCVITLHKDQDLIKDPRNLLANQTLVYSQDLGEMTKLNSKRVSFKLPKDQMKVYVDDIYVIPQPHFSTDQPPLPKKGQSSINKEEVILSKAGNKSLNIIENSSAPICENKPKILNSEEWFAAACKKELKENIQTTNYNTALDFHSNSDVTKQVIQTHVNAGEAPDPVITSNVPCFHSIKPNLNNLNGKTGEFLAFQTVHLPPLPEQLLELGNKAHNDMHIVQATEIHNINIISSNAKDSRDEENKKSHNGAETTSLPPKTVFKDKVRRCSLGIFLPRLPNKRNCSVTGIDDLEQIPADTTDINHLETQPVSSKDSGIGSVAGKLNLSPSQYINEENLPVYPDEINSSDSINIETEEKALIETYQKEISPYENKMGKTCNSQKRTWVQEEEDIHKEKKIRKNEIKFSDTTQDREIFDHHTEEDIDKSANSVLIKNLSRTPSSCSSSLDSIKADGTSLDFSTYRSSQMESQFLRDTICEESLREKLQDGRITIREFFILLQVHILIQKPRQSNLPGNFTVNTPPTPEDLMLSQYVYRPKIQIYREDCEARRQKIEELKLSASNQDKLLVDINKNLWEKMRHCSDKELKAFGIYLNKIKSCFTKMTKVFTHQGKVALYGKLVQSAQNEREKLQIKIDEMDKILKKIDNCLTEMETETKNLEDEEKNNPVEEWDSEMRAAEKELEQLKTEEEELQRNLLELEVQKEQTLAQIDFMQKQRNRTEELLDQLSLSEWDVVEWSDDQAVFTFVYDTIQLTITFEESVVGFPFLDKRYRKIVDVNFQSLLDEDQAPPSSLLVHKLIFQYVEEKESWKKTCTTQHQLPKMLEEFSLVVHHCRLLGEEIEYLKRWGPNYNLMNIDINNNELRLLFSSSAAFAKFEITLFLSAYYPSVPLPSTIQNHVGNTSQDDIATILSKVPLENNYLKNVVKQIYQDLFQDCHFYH
inactive: [1] 0.009 | [2] 0.003 | [3] -0.004 | [4] -0.03 | [5] -0.001

MPZL1 (UniProt O95297)
UniProt O95297, sequence (O95297 whole entry, looked up): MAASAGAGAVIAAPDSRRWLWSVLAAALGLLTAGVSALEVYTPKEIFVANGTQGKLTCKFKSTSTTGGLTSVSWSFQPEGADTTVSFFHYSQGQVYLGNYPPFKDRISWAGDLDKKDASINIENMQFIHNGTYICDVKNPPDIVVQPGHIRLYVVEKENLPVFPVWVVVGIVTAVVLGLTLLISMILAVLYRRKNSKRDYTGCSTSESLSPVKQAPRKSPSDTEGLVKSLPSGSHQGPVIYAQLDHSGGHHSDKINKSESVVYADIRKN
inactive: [1] 0.056 | [2] 0.006 | [3] -0.068 | [4] -0.042 | [5] 0.125

MAP4 (UniProt E7EVA0)
inactive: [1] -0.024 | [2] -0.002 | [3] 0.037 | [4] -0.018 | [5] -0.041

MON2 isoform 5 (UniProt Q7Z3U7)
inactive: [1] -0.014 | [2] 0.006 | [3] 0.005 | [4] 0.009 | [5] -0.013

LIMK1 (UniProt P53667)
UniProt P53667, sequence (P53667 whole entry, looked up): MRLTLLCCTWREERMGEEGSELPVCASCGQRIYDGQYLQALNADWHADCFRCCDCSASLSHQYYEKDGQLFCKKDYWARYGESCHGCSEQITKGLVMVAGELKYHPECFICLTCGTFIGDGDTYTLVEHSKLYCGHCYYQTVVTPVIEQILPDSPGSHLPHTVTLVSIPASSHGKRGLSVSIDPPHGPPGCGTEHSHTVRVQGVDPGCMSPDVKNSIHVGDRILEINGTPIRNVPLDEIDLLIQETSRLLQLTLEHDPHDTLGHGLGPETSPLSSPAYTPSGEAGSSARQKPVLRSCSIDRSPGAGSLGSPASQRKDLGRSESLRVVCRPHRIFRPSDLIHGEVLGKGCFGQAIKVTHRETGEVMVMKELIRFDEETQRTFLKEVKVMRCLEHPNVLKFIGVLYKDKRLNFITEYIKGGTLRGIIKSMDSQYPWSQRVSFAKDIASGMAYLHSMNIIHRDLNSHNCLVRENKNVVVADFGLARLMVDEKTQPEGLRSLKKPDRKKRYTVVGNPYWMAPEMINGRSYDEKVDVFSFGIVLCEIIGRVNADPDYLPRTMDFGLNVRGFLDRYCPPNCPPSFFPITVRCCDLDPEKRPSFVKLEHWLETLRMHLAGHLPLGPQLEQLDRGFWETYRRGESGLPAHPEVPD
inactive: [1] 0.007 | [2] -0.015 | [3] -0.07 | [4] -0.024 | [5] 0.007

KNOP1 (UniProt Q1ED39)
UniProt Q1ED39, sequence (Q1ED39 whole entry, looked up): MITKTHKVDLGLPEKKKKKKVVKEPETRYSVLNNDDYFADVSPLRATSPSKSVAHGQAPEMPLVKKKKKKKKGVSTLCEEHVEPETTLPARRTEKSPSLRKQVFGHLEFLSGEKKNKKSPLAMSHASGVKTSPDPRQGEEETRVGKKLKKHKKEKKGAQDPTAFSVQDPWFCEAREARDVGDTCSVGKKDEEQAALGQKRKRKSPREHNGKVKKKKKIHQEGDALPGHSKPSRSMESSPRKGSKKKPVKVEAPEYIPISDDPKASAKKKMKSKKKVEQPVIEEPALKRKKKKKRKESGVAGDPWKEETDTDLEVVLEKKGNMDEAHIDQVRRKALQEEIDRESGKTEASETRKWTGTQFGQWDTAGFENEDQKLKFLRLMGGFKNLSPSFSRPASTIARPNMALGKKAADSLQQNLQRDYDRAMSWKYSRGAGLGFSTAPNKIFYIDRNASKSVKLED
inactive: [1] 0.078 | [2] 0.029 | [3] 0.177 | [4] -0.162 | [5] 0.032

MARK3 (UniProt P27448)
UniProt P27448, sequence (P27448 whole entry, looked up): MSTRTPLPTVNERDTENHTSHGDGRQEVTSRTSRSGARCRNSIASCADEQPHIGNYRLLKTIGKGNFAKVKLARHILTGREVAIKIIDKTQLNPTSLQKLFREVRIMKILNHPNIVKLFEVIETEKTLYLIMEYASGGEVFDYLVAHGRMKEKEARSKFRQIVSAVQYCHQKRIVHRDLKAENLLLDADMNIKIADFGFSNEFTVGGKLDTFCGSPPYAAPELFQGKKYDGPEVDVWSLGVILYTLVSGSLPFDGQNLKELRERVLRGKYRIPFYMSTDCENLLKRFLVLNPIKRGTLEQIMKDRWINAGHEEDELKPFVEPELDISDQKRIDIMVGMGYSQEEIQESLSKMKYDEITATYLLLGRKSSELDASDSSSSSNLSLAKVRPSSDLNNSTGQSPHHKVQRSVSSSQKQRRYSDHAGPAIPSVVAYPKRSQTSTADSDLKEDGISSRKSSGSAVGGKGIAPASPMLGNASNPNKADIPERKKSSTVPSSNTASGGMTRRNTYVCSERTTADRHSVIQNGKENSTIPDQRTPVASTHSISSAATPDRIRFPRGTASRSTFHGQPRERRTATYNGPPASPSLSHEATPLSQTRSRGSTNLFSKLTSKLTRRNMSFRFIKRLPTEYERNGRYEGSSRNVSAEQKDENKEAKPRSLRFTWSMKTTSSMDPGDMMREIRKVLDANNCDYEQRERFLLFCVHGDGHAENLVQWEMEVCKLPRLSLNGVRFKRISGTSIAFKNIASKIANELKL
inactive: [1] 0.02 | [2] 0.069 | [3] 0.118 | [4] -0.06 | [5] 0.053

KPNA2 (UniProt P52292)
inactive: [1] -0.016 | [2] 0.027 | [3] 0.035 | [4] 0.003 | [5] 0.06

MRPL12 (UniProt P52815)
inactive: [1] -0.084 | [2] 0.015 | [3] -0.022 | [4] 0.027 | [5] 0.047

Source: the supplement of paper PMC10849652
